Assay results reported in the supplement of paper PMC10127200.
Counter-ions that a name gives are not always drawn.

Columns and labels:
Experiment in all cases: Euclidean distance of Cell Painting phenotypic profile (signed KS, 77 features) to DMSO centroid (dimensionless distance); 5 or 10 uM (library dependent); higher = stronger phenotypic change vs DMSO (phenoactivity)
Conditions in all cases: 48 h
786-O = system: 786-O
Summary of the method: (§1)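 Five cancer lines, together with a healthy fibroblast line, received library compounds for 48 h at a library-dependent 10 or 5 uM and 0.1% DMSO final. Harmony then derived 77 features from confocal 20X images (9 fields/well) of the stained cells, scoring each as a signed Kolmogorov-Smirnov statistic against same-plate vehicle wells. After plate-position correction, correlation weighting and replicate averaging at the top dose, phenoactivity was taken as each profile's Euclidean distance to the median vehicle profile.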

A549 = system: A549
Summary of the method: as §1

DU145 = system: DU145
Summary of the method: as §1

FB = system: FB
Summary of the method: as §1

HEPG2 = system: HEPG2
Summary of the method: as §1

OVCAR4 = system: OVCAR4
Summary of the method: as §1

Row | SMILES | Euclidean distance (786-O) | Euclidean distance (A549) | Euclidean distance (DU145) | Euclidean distance (FB) | Euclidean distance (HEPG2) | Euclidean distance (OVCAR4)
1 | CN(C)c1ccc2c(c1)Sc1cc(N(C)C)ccc1N2 [TRx0237 (LMTX) mesylate] | 2.79 | 3.35 | 2.69 | 3.38 | 2.95 | 2.88
2 | CC(C)(C)NCC(O)c1ccc(O)c(CO)c1 (stereo not drawn) [Salbutamol] | 1.03 | 0.738 | 1.09 | 0.676 | 0.894 | 0.709
3 | C/C1=C2N=C(/C=C3N=C(/C(C)=C4\[N-]C(C(CC(N)=O)C4(C)CCC(=O)NCC(C)OP(=O)([O-])OC4C(CO)OC(n5cnc6cc(C)c(C)cc65)C4O)C4(C)N=C1C(CCC(N)=O)C4(C)CC(N)=O)C(CCC(N)=O)C\3(C)C)C(CCC(N)=O)C/2(C)CC(N)=O.[CH3-].[Co+3] (stereo not drawn) [Methylcobalamin] | 0.89 | 0.91 | 1.12 | 0.99 | 1.02 | 0.959
4 | COc1cc2nccc(Oc3ccc(NC(=O)NC4CC4)c(Cl)c3)c2cc1C(N)=O [Lenvatinib (E7080)] | 2.11 | 0.779 | 1.02 | 3.36 | 1.02 | 1.33
5 | NC(=O)c1ccc(I)c([N+](=O)[O-])c1 [Iniparib (BSI-201)] | 1.06 | 0.758 | 1.44 | 1.31 | 0.803 | 1.14
6 | C=C1CCN([C@H](C)[C@](O)(Cn2cncn2)c2ccc(F)cc2F)CC1 [Efinaconazole] | 0.843 | 0.567 | 0.723 | 0.84 | 0.73 | 0.881
7 | O=C(O)CCCc1ccccc1 [Sodium Phenylbutyrate] | 0.697 | 0.666 | 1.02 | 0.829 | 0.249 | 1.01
8 | OCc1ccccc1 [Benzyl alcohol] | 1.29 | 0.876 | 0.897 | 1.21 | 1.52 | 1.19
9 | CC(=O)S[C@@H]1CC2=CC(=O)CC[C@]2(C)[C@H]2CC[C@@]3(C)[C@@H](CC[C@@]34CCC(=O)O4)[C@H]12 [Spironolactone] | 0.955 | 0.839 | 1.3 | 1.04 | 0.705 | 0.776
10 | CCNC(=O)[C@@H]1CCCN1C(=O)[C@H](CCCNC(=N)N)NC(=O)[C@H](CC(C)C)NC(=O)[C@@H](CC(C)C)NC(=O)[C@H](Cc1ccc(O)cc1)NC(=O)[C@H](CO)NC(=O)[C@H](Cc1c[nH]c2ccccc12)NC(=O)[C@H](Cc1c[nH]cn1)NC(=O)[C@@H]1CCC(=O)N1 [Leuprolide Acetate] | 0.73 | 0.754 | 0.992 | 0.659 | 0.515 | 0.971
11 | CN(C)CCCN1c2ccccc2Sc2ccc(Cl)cc21 [Chlorpromazine] | 1.47 | 1.98 | 1.56 | 2.21 | 2.01 | 1.04
12 | O=c1cc(-c2ccc(O)cc2)oc2cc(O)cc(O)c12 [Apigenin] | 1.18 | 0.946 | 1.17 | 1.39 | 1.73 | 1.32
13 | Cc1ccc(S(=O)(=O)Cc2nc(-c3ccc(C(=O)NCc4cccnc4)cc3)oc2C)cc1 | 3.04 | 2.65 | 2.6 | 1.11 | 1.68 | 2.14
14 | N#C/C(=C(/N)Sc1ccc(N)cc1)c1ccccc1C(F)(F)F | 0.949 | 1.46 | 0.889 | 1.1 | 1.41 | 0.988
15 | C=CC(=O)Nc1ccc2ncnc(Nc3cccc(Br)c3)c2c1 | 1.72 | 2.07 | 1.78 | 2.78 | 1.47 | 2.99
16 | NC(=O)N/N=C/c1ccc([N+](=O)[O-])o1 [Nitrofural] | 1.31 | 0.907 | 1.62 | 1 | 0.466 | 1.22
17 | NS(=O)(=O)c1ccc(NC(=O)Nc2ccc(F)cc2)cc1 | 0.711 | 1.08 | 1.36 | 1.37 | 1.44 | 0.718
18 | CC(C)OC(=O)C1=CN(C(=O)c2ccc(F)c(F)c2)CC(C)(C)c2c1[nH]c1ccccc21 | 0.816 | 0.896 | 0.818 | 0.982 | 1.22 | 1.07
19 | Nc1nc(CC(=O)Nc2ccc(CCNC[C@H](O)c3ccccc3)cc2)cs1 [Mirabegron] | 0.989 | 1.17 | 1.1 | 1.21 | 0.802 | 1.68
20 | CCCCCCCCCCCC(=O)O [Lauric Acid] | 1.1 | 0.784 | 1.21 | 1.34 | 0.884 | 0.985
21 | COc1cc(N2CCN(C)CC2)ccc1Nc1nccc(-c2cn(C)c3cnccc23)n1 | 2.55 | 1.56 | 1.34 | 2.68 | 1.53 | 2.69
22 | O=C(OCCOCCO)c1ccccc1Nc1cccc(C(F)(F)F)c1 [Etofenamate] | 0.974 | 0.683 | 1.59 | 1.79 | 0.744 | 0.722

Row | SMILES | Euclidean distance (786-O) | Euclidean distance (A549) | Euclidean distance (DU145) | Euclidean distance (FB) | Euclidean distance (HEPG2) | Euclidean distance (OVCAR4)
23 | COc1cc2c(cc1OC)[C@@H]1Cc3ccc(OC)c(OC)c3CN1CC2 [Tetrahydropalmatine] | 0.584 | 0.856 | 0.447 | 0.696 | 0.585 | 0.757
24 | Cc1ccccc1C(=O)Nc1ccc(C(=O)N2CCCC(N(C)C)c3ccccc32)cc1 (stereo not drawn) [Mozavaptan] | 0.843 | 0.928 | 1.17 | 0.813 | 0.445 | 0.913
25 | Cc1c(C(N)=O)cc([N+](=O)[O-])cc1[N+](=O)[O-] [Dinitolmide] | 0.913 | 1.4 | 0.756 | 0.814 | 0.831 | 1.38
26 | CCC(=O)O[C@H]1[C@H](O[C@@H]2[C@@H](C)[C@H](O[C@H]3C[C@@](C)(OC)[C@@H](O)[C@H](C)O3)[C@@H](C)C(=O)O[C@H](CC)[C@@](C)(O)[C@H](O)[C@@H](C)C(=O)[C@H](C)C[C@@]2(C)O)O[C@H](C)C[C@@H]1N(C)C [Erythromycin estolate] | 0.939 | 1.04 | 1.77 | 1.82 | 0.988 | 1.19
27 | COc1ccc(CNCc2cccc3ccccc23)cc1 | 1.72 | 1.46 | 0.984 | 1.27 | 0.933 | 1.04
28 | Nc1nc2[nH]cc(CCc3ccc(C(=O)N[C@@H](CCC(=O)O)C(=O)O)cc3)c2c(=O)[nH]1 [Pemetrexed] | 1.73 | 2.69 | 1.14 | 0.521 | 1.85 | 3.1
29 | CO[C@H]1C(=O)[C@]2(C)[C@@H](OC)C[C@H]3OC[C@@]3(OC(C)=O)[C@H]2[C@H](OC(=O)c2ccccc2)[C@]2(O)C[C@H](OC(=O)[C@H](O)[C@@H](NC(=O)OC(C)(C)C)c3ccccc3)C(C)=C1C2(C)C [Cabazitaxel] | 3.68 | 3.16 | 3.88 | 2.6 | 1.97 | 2.5
30 | CCS(=O)(=O)N1CCN(c2ccc(Nc3ncc(C(N)=O)c(NC4CC4)n3)cc2)CC1 | 2.57 | 3.03 | 3.16 | 2.62 | 2.51 | 3.39
31 | COc1cccc2c1C(=O)c1c(O)c3c(c(O)c1C2=O)C[C@@](O)(C(C)=O)C[C@@H]3O[C@H]1C[C@H](N)[C@H](O)[C@H](C)O1 [Daunorubicin HCl] | 5.05 | 5.5 | 5.6 | 4.91 | 4.88 | 5.41
32 | COc1ccc(NS(=O)(=O)c2ccc(N)cc2)nn1 [Sulfamethoxypyridazine] | 0.978 | 0.771 | 1.02 | 1.64 | 0.55 | 1.05
33 | CC(C(=O)O)c1ccc2c(c1)Cc1cccnc1O2 (stereo not drawn) [Pranoprofen] | 1.12 | 0.714 | 1.29 | 1.04 | 0.599 | 0.996
34 | Nc1ncc2ncn(CC3(OCP(=O)(O)O)CC3)c2n1 [Besifovir] | 1.03 | 0.329 | 1.01 | 1.2 | 0.716 | 0.915
35 | NC(=O)NCCC[C@H](N)C(=O)O [L-Citrulline] | 1.08 | 0.895 | 1.37 | 0.916 | 1.27 | 0.761
36 | CCN(CC)CCOC(=O)c1ccc(N)cc1 [Procaine HCl] | 0.661 | 0.741 | 0.744 | 0.877 | 0.478 | 0.916
37 | CC(C)(Oc1ccc(Cl)cc1)C(=O)OCCOC(=O)c1cccnc1 [Etofibrate] | 0.948 | 0.732 | 0.949 | 1.01 | 0.725 | 0.894
38 | O=C(Nc1ccccc1)c1ccccc1O [Salicylanilide] | 0.807 | 0.631 | 0.393 | 0.532 | 0.798 | 0.892
39 | O=c1oc2ccccc2c(O)c1Cc1c(O)c2ccccc2oc1=O [Dicoumarol] | 0.633 | 0.618 | 0.712 | 0.872 | 0.701 | 0.783
40 | C[C@H]1COC2(CCN(c3nc(=O)c4cc(C(F)(F)F)cc([N+](=O)[O-])c4s3)CC2)O1 (racemic) [BTZ043 Racemate] | 1.5 | 0.656 | 1.01 | 1.47 | 0.565 | 0.748
41 | O=C(O)[C@@H]1CCCN1 [L-Proline] | 1.26 | 0.98 | 1.37 | 1 | 0.823 | 0.766
42 | C[C@@H](O)[C@H]1C(=O)N2C(C(=O)O)=C(S[C@@H]3CN[C@H](C(=O)N(C)C)C3)[C@H](C)[C@H]12 [Meropenem Trihydrate] | 1.26 | 1.2 | 0.738 | 0.87 | 1.01 | 0.913
43 | CNCc1ccc(-c2[nH]c3cc(F)cc4c3c2CCNC4=O)cc1 | 1.61 | 1.12 | 0.651 | 1.66 | 1.33 | 1.23
